According to PubChem BioAssay (NCATS):
Results filed as inconclusive are left out. Where a call stands in place of a potency, no number is given. Activity calls are given as the source filed them. Calls come from the whole dose curve; as a rule, active = well fitted inhibition curve with a large enough effect; inconclusive = small, poorly fitted or top-dose-only effect; inactive = flat fitted curve, though single readings scatter.

Tests used:
Assay in all cases: qHTS profiling for inhibitors of Plasmodium falciparum proliferation (AID 504749); note: nearly all actives have a fitted effect of over 60% in size
Details in all cases: P. falciparum in erythrocytes, SYBR Green DNA, 72 h; series mostly up to 28.7 µM
CP291 = tested on: CP291
Procedure, shortened: (§1)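 SYBR Green fluorescence (ex 485 nm, em 535 nm) reports parasite DNA after 72 h compound exposure of infected red cells at 0.3% parasitemia, 2.5% hematocrit; signal normalized to 0.29 uM artemisinin and vehicle wells.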

CP297 = tested on: CP297
Procedure, shortened: as §1

CP335 = tested on: CP335
Procedure, shortened: as §1

DFO2036 = tested on: DFO2036
Procedure, shortened: as §1

DIV14 = tested on: DIV14
Procedure, shortened: as §1

DIV17 = tested on: DIV17
Procedure, shortened: as §1

DIV30 = tested on: DIV30
Procedure, shortened: as §1

Dd2 = tested on: Dd2
Procedure, shortened: as §1

ECU = tested on: ECU
Procedure, shortened: as §1

GB4 = tested on: GB4
Procedure, shortened: as §1

ICS = tested on: ICS
Procedure, shortened: as §1

JCK = tested on: JCK
Procedure, shortened: as §1

N140 = tested on: N140
Procedure, shortened: as §1

P93_24 = tested on: P93_24
Procedure, shortened: as §1

CP305 = tested on: CP305
Procedure, shortened: as §1

CP315 = tested on: CP315
Procedure, shortened: as §1

CP325 = tested on: CP325
Procedure, shortened: as §1

CP329 = tested on: CP329
Procedure, shortened: as §1

FAB9 = tested on: FAB9
Procedure, shortened: as §1

HB3 = tested on: HB3
Procedure, shortened: as §1
Potency is the fitted concentration of half-maximal effect.

| SMILES | Potency (CP291) | Potency (CP297) | Potency (CP335) | Potency (DFO2036) | Potency (DIV14) | Potency (DIV17) | Potency (DIV30) | Potency (Dd2) | Potency (ECU) | Potency (GB4) | Potency (ICS) | Potency (JCK) | Potency (N140) | Potency (P93_24) | Potency (CP305) | Potency (CP315) | Potency (CP325) | Potency (CP329) | Potency (FAB9) | Potency (HB3) |
| --- | --- | --- | --- | --- | --- | --- | --- | --- | --- | --- | --- | --- | --- | --- | --- | --- | --- | --- | --- | --- |
| CN1CCC(=C2c3ccccc3Sc3ccccc32)CC1 | 9.53 µM (active) | 8.49 µM (active) | 12 µM (active) | 10 µM (active) | 7.57 µM (active) | 12 µM (active) | 9.53 µM (active) | 4.47 µM (active) | 7.08 µM (active) | 3.38 µM (active) | 5.62 µM (active) | inactive | 10 µM (active) | 10 µM (active) | – | – | – | – | – | – |
| CN(C)CCCOc1nn(Cc2ccccc2)c2ccccc12 | – | inactive | – | inactive | – | – | inactive | – | inactive | – | inactive | – | inactive | – | inactive | inactive | inactive | inactive | inactive | inactive |
| Cc1cc(N)c2cc(NC(=O)Nc3ccc4nc(C)cc(N)c4c3)ccc2n1 | 4.26 µM (active) | 4.78 µM (active) | 7.57 µM (active) | 5.62 µM (active) | 13.5 µM (active) | 10.7 µM (active) | 6.01 µM (active) | 0.891 µM (active) | 10 µM (active) | 7.57 µM (active) | 5.01 µM (active) | 11.2 µM (active) | 11.2 µM (active) | – | 3.79 µM (active) | 7.57 µM (active) | – | 1.69 µM (active) | 5.01 µM (active) | 4.47 µM (active) |
| C[C@H](O)C(=O)Nc1c(I)c(C(=O)NC(CO)CO)c(I)c(C(=O)NC(CO)CO)c1I | inactive | inactive | inactive | inactive | inactive | inactive | inactive | inactive | inactive | inactive | inactive | inactive | inactive | inactive | inactive | – | inactive | inactive | inactive | inactive |
| Cc1ccc(O)c2ncccc12 | inactive | inactive | – | – | – | – | inactive | – | – | – | – | inactive | – | inactive | inactive | inactive | inactive | inactive | inactive | inactive |
| CC(=O)N/N=C/c1ccc([N+](=O)[O-])o1 | inactive | – | inactive | – | inactive | – | inactive | 12.6 µM (active) | – | – | 5.62 µM (active) | – | 12.6 µM (active) | – | inactive | inactive | inactive | inactive | – | – |
| CCCCCCCCCCCCCCCCOP(=O)([O-])OCC[N+](C)(C)C | inactive | – | inactive | inactive | inactive | inactive | inactive | inactive | inactive | – | inactive | inactive | inactive | inactive | inactive | inactive | inactive | inactive | inactive | – |
| Cc1ccnc(NS(=O)(=O)c2ccc(N)cc2)n1 | inactive | inactive | inactive | inactive | inactive | inactive | inactive | inactive | inactive | inactive | inactive | inactive | inactive | inactive | inactive | – | inactive | inactive | inactive | inactive |
| C[C@@H](CN(C)C)CN1c2ccccc2Sc2ccccc21 | inactive | inactive | inactive | inactive | – | – | – | – | inactive | – | – | inactive | – | inactive | inactive | inactive | inactive | – | inactive | inactive |
| CCN1CCCC1=O | inactive | – | inactive | inactive | inactive | inactive | inactive | inactive | inactive | inactive | inactive | inactive | inactive | inactive | inactive | inactive | inactive | inactive | inactive | inactive |
| CNCCC(Oc1ccccc1C)c1ccccc1 (stereo unspecified) | inactive | inactive | inactive | inactive | 6.01 µM (active) | 6.75 µM (active) | – | 7.08 µM (active) | inactive | inactive | – | inactive | – | – | – | inactive | inactive | – | inactive | inactive |
| Cc1cccc(C)c1NC(=O)CN1CCN(CCCC(c2ccc(F)cc2)c2ccc(F)cc2)CC1 | inactive | – | – | inactive | – | – | – | – | – | – | 3.55 µM (active) | inactive | 3.16 µM (active) | 3.98 µM (active) | inactive | inactive | inactive | inactive | inactive | – |
| CC(C)(C)CC(C)(C)c1ccc(O)c(Cc2ccc(Cl)cc2Cl)c1 | 3.38 µM (active) | 1.69 µM (active) | 1.51 µM (active) | 2 µM (active) | 0.601 µM (active) | 1.07 µM (active) | 1.51 µM (active) | 1.58 µM (active) | 2 µM (active) | 0.849 µM (active) | 0.316 µM (active) | 3.16 µM (active) | 0.794 µM (active) | 1.26 µM (active) | – | 3.79 µM (active) | 3.79 µM (active) | 4.78 µM (active) | 5.62 µM (active) | 2 µM (active) |
| CC(Cc1cccc(C(F)(F)F)c1)NCCOC(=O)c1ccccc1 (stereo unspecified) | inactive | – | inactive | inactive | – | – | inactive | – | inactive | – | inactive | inactive | inactive | inactive | inactive | inactive | inactive | inactive | inactive | inactive |
| CCN1CCN(c2cc3c(cc2F)c(=O)c(C(=O)O)cn3C2CC2)CC1 | inactive | inactive | – | inactive | inactive | inactive | inactive | inactive | inactive | inactive | – | inactive | inactive | inactive | – | inactive | inactive | inactive | – | inactive |
| NC(CO)(CO)CO | inactive | – | inactive | inactive | inactive | inactive | inactive | inactive | inactive | inactive | inactive | inactive | inactive | inactive | inactive | inactive | inactive | inactive | inactive | inactive |
| COc1cc(-c2ccc(=O)[nH]n2)ccc1OC(F)F | inactive | – | – | 0.501 µM (active) | inactive | – | – | inactive | inactive | inactive | inactive | – | 0.224 µM (active) | 0.0112 µM (active) | inactive | – | inactive | – | – | inactive |
| CCCCN1CCCC1C(=O)Nc1c(C)cc(C)cc1C (stereo unspecified) | inactive | – | – | inactive | inactive | inactive | inactive | – | inactive | inactive | – | inactive | inactive | inactive | inactive | inactive | inactive | inactive | inactive | inactive |
| CCN1CCC[C@H]1CNC(=O)c1c(OC)ccc(Br)c1OC | inactive | – | inactive | inactive | – | – | inactive | 12.6 µM (active) | inactive | – | inactive | inactive | inactive | inactive | inactive | inactive | inactive | inactive | inactive | inactive |
| CN(C)CC/C=C1\c2ccccc2Sc2ccc(Cl)cc21 | – | inactive | – | – | 7.57 µM (active) | 3.38 µM (active) | – | 8.91 µM (active) | – | – | 10 µM (active) | – | 12.6 µM (active) | – | inactive | inactive | – | inactive | 8.91 µM (active) | – |
| NC(=O)C(=O)N/N=C/c1ccc([N+](=O)[O-])o1 | – | – | inactive | inactive | – | – | – | inactive | inactive | – | inactive | inactive | inactive | inactive | – | – | – | 15.1 µM (active) | inactive | inactive |
